# Compound activity as filed in PubChem BioAssay.
# 12-LOX inh: inhibitors of human 12S-lipoxygenase ALOX12; Potency, µM (series often up to 108 µM), for the others: at the top dose activity change, negative = inhibition, actives largely listed as inhibitors; AID 1671190; 580,000 compounds, 1.1% hits; P18054; purified 12hLO, xylenol orange hydroperoxide absorbance; note: potency is the fitted concentration of half-maximal effect
# Target sequence (P18054 whole entry, looked up): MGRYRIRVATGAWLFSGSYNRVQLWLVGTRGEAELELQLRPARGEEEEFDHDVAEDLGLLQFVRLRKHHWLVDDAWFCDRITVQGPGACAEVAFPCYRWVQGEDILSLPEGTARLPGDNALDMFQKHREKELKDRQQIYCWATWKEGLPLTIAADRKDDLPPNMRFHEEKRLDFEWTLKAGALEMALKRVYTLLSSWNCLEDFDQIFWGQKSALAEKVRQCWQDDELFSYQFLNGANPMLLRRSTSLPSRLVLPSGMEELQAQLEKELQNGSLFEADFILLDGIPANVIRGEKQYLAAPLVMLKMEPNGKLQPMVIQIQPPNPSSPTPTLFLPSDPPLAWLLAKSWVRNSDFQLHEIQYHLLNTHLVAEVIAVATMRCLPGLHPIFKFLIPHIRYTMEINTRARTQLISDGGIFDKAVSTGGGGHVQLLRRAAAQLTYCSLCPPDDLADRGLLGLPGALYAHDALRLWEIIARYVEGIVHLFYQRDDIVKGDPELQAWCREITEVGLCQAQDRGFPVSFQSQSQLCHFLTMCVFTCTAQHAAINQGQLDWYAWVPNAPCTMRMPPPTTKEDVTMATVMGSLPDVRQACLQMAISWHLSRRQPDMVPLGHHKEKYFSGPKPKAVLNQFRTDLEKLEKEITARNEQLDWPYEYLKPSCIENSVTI
#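 Purified human 12hLO at 150 nM in 25 mM Hepes, 0.01% Triton X-100, pH 7.0, preincubated 15 min at room temperature with compound. Reaction started with 40 uM arachidonic acid, 30 min at room temperature. Hydroperoxide measured by Fe-xylenol orange, 573/405 nm absorbance ratio.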
# DT40 TDP1 no CPT: qHTS for Inhibitors of human tyrosyl-DNA phosphodiesterase 1 (TDP1): qHTS in cells in absence of CPT | DT40 Tdp1-/- hTDP1 cells, no CPT, ATP luminescence, 48 h | Potency, µM (doses to about 46.2 µM), for the others: at the highest dose activity change, negative = growth inhibition, usual class: inhibitors | 420,000 compounds, 15% hits | AID 686978, 2013; note: potency is the fitted concentration of half-maximal effect; nearly all actives have a fitted effect of over 55% in size
#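 Camptothecin absent (DMSO only). Human TDP1-complemented DT40 knockout cells, 400 cells/well, 37 °C for minimum 48 hr; ATP measured via CellTiter-Glo, 30 min dark incubation, luminescence.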
# IL-1B inflam inh: inflammasome signaling inhibition, IL-1 beta readout. activity change, % at 57.5 µM. THP-1 LPS/ATP IL-1B secretion, AlphaLISA, 16 h; stronger effect = lower value. 360,000 compounds, 4.7% hits; in the data active = activity change below about -50%; inconclusive = mostly about -30% to -49%
#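 Secreted IL-1B measured by AlphaLISA bead assay after 16 h compound exposure of THP-1 cells; compounds (final up to 57.5 uM) added 1 h before LPS (250 ng/mL) and ATP (1.25 mM) stimulation; lower signal means less secretion.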
# TDP1 cell CPT: growth inhibition of DT40 Tdp1-/-;hTDP1 cells with camptothecin (screen for TDP1 inhibitors); chicken DT40 Tdp1-/-;hTDP1 cells + 20 nM CPT, ATP luminescence, 48 h; Potency, µM (doses to about 46.2 µM), without a hit: top-dose activity change, negative = growth inhibition, hits mostly inhibitors; 420,000 compounds, 12% hits; AID 686979; note: potency is the fitted concentration of half-maximal effect; nearly all actives have a fitted effect of over 55% in size
#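 Cell growth measured by CellTiter-Glo luminescence after a minimum 48 h, 37 C compound exposure with 20 nM CPT in Tdp1-knockout DT40 cells stably expressing hTDP1, seeded 400/well; qHTS titration format.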
# HT1080 IDH1KD tx: HT-1080 IDH1 knockdown cell toxicity (counter line). HT-1080 IDH1 knockdown viability, ATP luminescence, 48 h. Potency, µM (highest dose often 46.1 µM), without a hit: at the top dose activity, negative = toxicity, actives largely listed as cytotoxic. 360,000 compounds, 2% hits;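 note: potency is the fitted concentration of half-maximal effect; 0% = DMSO wells and -100% = cell-free medium wells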
#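 Using the IDH1-knockdown HT-1080 line run in the same batch and compound series as the NT line, viability after 48 h at 37 °C was determined by CellTiter-Glo luminescence and expressed as % activity.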
# HT1080-NT tox: kills 2HG-producing HT-1080-NT fibrosarcoma cells. HT-1080-NT fibrosarcoma viability, CellTiter-Glo ATP luminescence, 48 h. Potency, µM (titrated, usually from 46.1 µM), inactives show at the highest dose activity, negative = less viability, actives largely listed as cytotoxic. 360,000 compounds, 1.6% hits. AID 686970;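 note: NT is the 2HG producing partner of a matched IDH1 knockdown line; potency is the fitted concentration of half-maximal effect; 0% = DMSO-treated cells and -100% = media-only wells without cells; nearly all actives have a fitted effect of over 55% in size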
#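 HT-1080-NT; 750 cells/well; 5% FBS RPMI; 48 h compound, 37 degrees C; CellTiter-Glo luminescence; curve fitting and curve-class assignment.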
# The depositor's hits bear a star; u = inconclusive; x = no result given; [ ] = dose if it differs, or a comment. This excerpt belongs to a sample that is enriched for hits. Unless noted, calls come from the whole dose curve; as a rule, active = well fitted curve in the direction sought with a large enough effect; inconclusive = small, poorly fitted or top-dose-only effect, or another doubt; inactive = no such curve, though single readings can be large; an effect the other way counts as inactive or inconclusive. Unless noted, % is set by controls: 0 for no effect and ±100 for the full control effect.
SMILES,12-LOX inh,DT40 TDP1 no CPT,IL-1B inflam inh,TDP1 cell CPT,HT1080 IDH1KD tx,HT1080-NT tox
COc1ccc(CNC(=O)c2sc3nc4c(c(C(F)(F)F)c3c2N)CCC4)cc1OC,-18%,16µM*,u,u,2%,6%
CC(OC(=O)/C=C/c1ccc2ccccc2n1)C(=O)N(C)c1ccccc1 (stereo unspecified),5%,u,-2,u,13%,9%
CCCc1ccc(-c2cc(C(=O)N/N=C/c3ccc([N+](=O)[O-])o3)c3ccccc3n2)cc1,5%,8.2µM*,-16,16µM*,6.5µM*,7.3µM*
CCOc1ccc(-c2nc3cc(NC(=O)c4ccccc4OC)ccc3o2)cc1,-5%,x,x,x,x,x
CC(=O)N[C@@H]1CN(Cc2cccn2C)C[C@H]1CO,279%,x,x,x,x,x
O=C(Nc1ccc2c(c1)OCO2)c1cc(C2CCCCN2S(=O)(=O)c2ccccc2)on1 (stereo unspecified),5%,u,-25,16µM*,-1%,-13%
CCN(CC)C1CCOC2(CCN(C(=O)CCn3nc(C)cc3C)CC2)C1 (stereo unspecified),34%,x,x,x,x,x
CNc1oc(/C=C/c2cc(OC)c(OC)c(OC)c2)nc1C#N,4%,23µM*,x,u,x,x
O=C(NCC1CCCO1)c1cc(-c2ccccc2)nc2ccc(Br)cc12 (stereo unspecified),-7%,u,-6,u,2%,-4%
CCC(=O)c1cc(F)c(N2CCN(S(=O)(=O)c3ccc(C)cc3)CC2)cc1C,19%,21µM*,-9,u,-2%,-19%
COc1ccc(S(=O)(=O)N2CCC(C)CC2)cc1N(C)S(=O)(=O)c1ccccc1,-4%,u,-1,u,6%,6%
Cc1ccccc1NC(=O)CSc1nc(=O)n(CCN2CCOCC2)c2c1CCC2,-23%,14%,x,22%,x,x
CCCN(CCC)CCNC(=O)c1cc2c(=O)n(CC)c3ccccc3c2s1,-7%,u,-8,-22%,1%,-1%
O=[N+]([O-])c1ccc(Nc2nc(NC3CCCCC3)nc(N3CCCC3)n2)cc1,u,23µM*,-24,26µM*,17%,7%
CCOC(=O)c1ccc(Oc2nc3c(c(=O)n(C)c(=O)n3C)n2Cc2ccccc2F)cc1,31%,x,x,x,x,x
CCCn1nc(C)cc1CN(C)Cc1ccc(=O)n(CC)c1,57%,x,x,x,x,x
CCN(Cc1ccccc1)C(=O)c1nn(CC)c(=O)c2ccccc12,2%,x,x,x,x,x
CC1(CCCCc2ccccc2)COc2ccc(C(=O)NCc3cccnc3)cc2N1 (stereo unspecified),-14%[176 µM],x,x,x,x,x
O=C1C(Cl)=C(N2CCC(C(=O)O)CC2)C(=O)c2ccccc21,x,16µM*,0,15µM*,u,u
O=c1[nH]cccc1NS(=O)(=O)c1ccccc1Cl,35µM*,x,x,x,x,x
O=C1CSC(=S)N1N=Cc1c(O)ccc2ccccc12,11µM*,13µM*,32,21µM*,u,-14%
N#CC1=C(N)Oc2cc3ccccc3cc2C1c1cccs1 (stereo unspecified),u,11µM*,0,11µM*,u,u
COc1ccc(O)c(/C=N/n2c(-c3ccco3)csc2=Nc2cccnc2)c1,-10%,u,0,-27%,-7%,-18%
CN1C(=O)N(CC(=O)Nc2cccc(S(=O)(=O)N(C)c3ccccc3)c2)C(=O)C12CCCCC2,-24%,21µM*,-20,u,-1%,-3%
CCN(CC)CCNC(=O)C1CCN(c2nn3cc(-c4ccc(F)cc4)nc3s2)CC1,0%,3.3µM*,x,5.2µM*,x,x
SMILES,12-LOX inh,DT40 TDP1 no CPT,IL-1B inflam inh,TDP1 cell CPT,HT1080 IDH1KD tx,HT1080-NT tox
O=C(Cn1cnc2ccccc21)NC(c1ccccc1)c1ccccc1,-17%,-33%,-17,u,u,-20%
Cn1c2ccccc2c2c(C(=O)N3CCN(c4ccc(F)cc4)CC3)cn(C3CCCCC3)c(=O)c21,u,18µM*,x,16µM*,x,x
Clc1cccc(Nc2nc(N3CCOCC3)nc(N3CCOCC3)n2)c1,-21%,u,u,u,0%,5%
CCCCNS(=O)(=O)c1cccc(NC(=O)c2cccc3cccnc23)c1,57%,x,x,x,x,x
C=CCc1cc(Cl)ccc1OCCN1CC(C)OC(C)C1 (stereo unspecified),-21%,21µM*,1,u,-3%,-4%
C=CCCN(Cc1ccccc1)S(=O)(=O)c1cc(Br)ccc1Br,1%,15µM*,16,u,-23%,-19%
O=C(NCC1CC1)c1cccc(OC2CN(Cc3cncs3)C2)c1,35%,x,x,x,x,x
C[S+](=O)([O-])c1cccc(NC(=O)Cc2c[nH]c3ncc(-c4ccccc4)cc23)c1,0%[176 µM],x,x,x,x,x
O=C(O)Cn1cc(/C=N/Nc2ccc([N+](=O)[O-])cn2)c2ccccc21,u,-3%,37,19%,12%,9%
C=CCc1cccc(CNc2nc3ccccc3n2CCC)c1O,-11%,23µM*,u,u,u,u
COC(=O)c1sccc1S(=O)(=O)N(CC(=O)Nc1cc(C)ccc1C)c1ccc(C)c(C)c1,-15%,21µM*,x,21µM*,x,x
Cc1ccc(OCc2cc(C(=O)N3CCN(CC(=O)NC(C)C)CC3)no2)cn1,0%,5%,20,-21%,12%,13%
COC(=O)[C@]12CCCCC=C1N(Cc1cccc3ccccc13)C(=O)[C@H](CC(=O)NCCCCc1ccccc1)C2,62%,16µM*,-64*,u,-29%,u
O=C1C(=O)N(Cc2cccc([N+](=O)[O-])c2)c2ccccc21,-14%,0.92µM*,-24,0.65µM*,u,-20%
CC1(C(=O)NS(=O)(=O)C2CC2)CCN(C(=O)COc2ccc(Cl)cc2Cl)C1 (stereo unspecified),u,2%,15,-1%,13%,u
COc1ccc2[nH]cc(CCNc3ncncc3-c3ccoc3)c2c1,-9%,7.3µM*,x,4.6µM*,x,x
Cc1cnc(C(=O)N2CCn3c(nnc3[C@@H]3C[C@@H](O)CN3Cc3ccccc3)C2)cn1,11%,x,x,x,x,x
CN(CC(=O)Nc1ccc(F)c(F)c1)S(=O)(=O)Cc1ccc(C#N)cc1,0%,x,x,x,x,x
COC(=O)c1ccc(/C=C(\C#N)c2ccccn2)cc1,-3%,u,25,u,-12%,-1%
